In the test the target is Voltage-dependent N-type calcium channel subunit alpha-1B (Homo sapiens) (UniProt Q00975). Briefly: inhibitors of Mint1-CaV2.2 protein interaction, biochemical, HTRF (AID 2073). The settings on record: at 20 µM, stronger effect = higher value. (In general: TR-FRET usually uses a lanthanide donor and a delayed reading to cut background.)
Setting [1] is: measured here: average of repeat tests.

The structures appear in SMILES notation. About 570 (0.2%) of roughly 290,000 compounds were called active. Not shown: some 1% with an inconclusive outcome. No stated cut-off is given here; in the data, active means inhibition mostly above about 51% (no sharp cut-off); inconclusive means no clear call, values can overlap the other calls; inactive means mostly below about 53%. Many of the other results were omitted from the sample, so actives are more common in it than they were.

Voltage-dependent N-type calcium channel subunit alpha-1B (Homo sapiens), sequence (Q00975 whole entry, looked up): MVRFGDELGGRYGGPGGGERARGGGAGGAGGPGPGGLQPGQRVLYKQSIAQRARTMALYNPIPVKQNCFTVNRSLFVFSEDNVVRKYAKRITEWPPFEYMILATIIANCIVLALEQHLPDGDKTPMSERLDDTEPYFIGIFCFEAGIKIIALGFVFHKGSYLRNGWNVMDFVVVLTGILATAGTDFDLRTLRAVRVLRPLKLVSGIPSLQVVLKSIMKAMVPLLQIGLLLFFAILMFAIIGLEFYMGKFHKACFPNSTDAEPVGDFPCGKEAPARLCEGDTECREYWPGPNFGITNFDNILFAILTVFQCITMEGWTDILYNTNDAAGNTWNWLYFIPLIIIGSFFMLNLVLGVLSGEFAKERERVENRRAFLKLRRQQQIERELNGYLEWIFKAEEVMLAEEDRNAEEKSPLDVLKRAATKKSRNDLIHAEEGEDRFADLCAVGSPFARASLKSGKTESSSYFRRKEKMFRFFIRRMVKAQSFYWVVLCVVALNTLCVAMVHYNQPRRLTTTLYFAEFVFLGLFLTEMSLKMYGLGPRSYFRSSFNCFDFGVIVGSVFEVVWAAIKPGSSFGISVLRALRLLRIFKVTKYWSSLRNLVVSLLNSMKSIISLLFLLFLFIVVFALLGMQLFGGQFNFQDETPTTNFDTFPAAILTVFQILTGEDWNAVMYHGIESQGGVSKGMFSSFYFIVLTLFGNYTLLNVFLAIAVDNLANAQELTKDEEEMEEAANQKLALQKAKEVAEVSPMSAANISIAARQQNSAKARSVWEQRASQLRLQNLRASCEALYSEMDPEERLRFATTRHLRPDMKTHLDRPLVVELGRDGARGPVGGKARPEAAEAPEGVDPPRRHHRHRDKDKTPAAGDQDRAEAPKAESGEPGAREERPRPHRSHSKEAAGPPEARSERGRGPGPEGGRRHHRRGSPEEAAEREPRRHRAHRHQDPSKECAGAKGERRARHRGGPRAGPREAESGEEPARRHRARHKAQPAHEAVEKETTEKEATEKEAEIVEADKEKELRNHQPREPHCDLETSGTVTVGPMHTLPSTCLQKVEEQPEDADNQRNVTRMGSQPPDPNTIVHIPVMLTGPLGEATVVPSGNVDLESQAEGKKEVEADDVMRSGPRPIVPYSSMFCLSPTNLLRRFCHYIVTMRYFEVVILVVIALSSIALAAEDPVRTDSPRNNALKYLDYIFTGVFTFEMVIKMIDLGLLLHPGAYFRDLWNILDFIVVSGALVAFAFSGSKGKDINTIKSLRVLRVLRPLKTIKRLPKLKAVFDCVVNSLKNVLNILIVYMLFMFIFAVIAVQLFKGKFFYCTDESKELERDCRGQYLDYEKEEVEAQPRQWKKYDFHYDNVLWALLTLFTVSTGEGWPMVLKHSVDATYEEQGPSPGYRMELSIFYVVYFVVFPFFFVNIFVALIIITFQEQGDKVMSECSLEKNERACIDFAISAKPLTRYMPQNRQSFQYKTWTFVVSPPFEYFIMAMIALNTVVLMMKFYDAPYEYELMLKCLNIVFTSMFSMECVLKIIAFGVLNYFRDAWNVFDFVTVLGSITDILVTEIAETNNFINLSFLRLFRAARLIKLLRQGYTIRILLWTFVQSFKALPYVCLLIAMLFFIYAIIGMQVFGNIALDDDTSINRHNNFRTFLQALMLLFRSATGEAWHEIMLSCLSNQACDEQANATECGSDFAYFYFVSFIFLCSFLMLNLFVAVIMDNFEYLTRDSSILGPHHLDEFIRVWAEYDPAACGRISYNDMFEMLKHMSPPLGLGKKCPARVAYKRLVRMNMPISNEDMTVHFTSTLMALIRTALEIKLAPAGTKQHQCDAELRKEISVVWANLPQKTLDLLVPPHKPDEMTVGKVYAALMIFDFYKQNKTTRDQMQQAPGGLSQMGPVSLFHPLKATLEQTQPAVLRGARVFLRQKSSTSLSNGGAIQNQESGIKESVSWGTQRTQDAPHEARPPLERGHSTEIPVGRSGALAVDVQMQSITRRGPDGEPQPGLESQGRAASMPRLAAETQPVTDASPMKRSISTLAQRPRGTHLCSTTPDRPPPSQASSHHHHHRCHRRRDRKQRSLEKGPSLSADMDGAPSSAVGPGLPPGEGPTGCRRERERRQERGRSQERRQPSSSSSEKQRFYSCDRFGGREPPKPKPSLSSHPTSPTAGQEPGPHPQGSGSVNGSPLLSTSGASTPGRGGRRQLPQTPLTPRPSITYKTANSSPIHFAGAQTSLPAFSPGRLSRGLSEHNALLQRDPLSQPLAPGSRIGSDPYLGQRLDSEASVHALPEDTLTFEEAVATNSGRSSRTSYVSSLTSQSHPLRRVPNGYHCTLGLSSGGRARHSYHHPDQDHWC

Consider `CCOc1ccc(CCNC(=O)CSc2nnnn2C)cc1OCC`, for which the inhibition (as a rule, the drop in the measured response relative to a control, in per cent) is 0% (inactive).

With `CN(CCN1CCc2ccccc2C1)Cc1nc(-c2ccc3c(c2)OCO3)no1`, the inhibition is 2.5% (inactive).

Regarding `O=C(Nc1cccc(S(=O)(=O)N2CCCCC2)c1)c1c2c(nc3ccccc13)CCN(Cc1ccccc1)C2`, the inhibition was 40.8% (inactive).

`CCOc1ccc(Oc2c(C)oc3cc(O)ccc3c2=O)cc1`: the inhibition was 15.1% (inactive).

Turning to `COc1ccccc1N1CSC2=C(C#N)C(c3ccc(SC)cc3)CC(=O)N2C1` (configuration not stated), the inhibition is 81.5% (active).

For the compound `Cc1nc2cc(NC(=O)N3CCN(c4ccccn4)CC3)ccc2o1`, the inhibition was 0% (inactive).

For `CSc1ccccc1OCc1cc(C(=O)NCc2cnc(C)cn2)no1`, the inhibition is 5.6% (inactive).

`NNC(=O)c1oc2nc(-c3ccco3)cc(-c3ccco3)c2c1N`: the inhibition is 59.1% (active).

As to `O=C(Cn1c(=O)sc2ccccc21)Nc1ccc(S(=O)(=O)N2CCCCC2)cc1`, the inhibition is 18% (inactive).

As for `Cc1ccccc1/C=C1\SC(=S)N(/N=C/c2cc([N+](=O)[O-])ccc2O)C1=O`, the inhibition was 5.4% (inactive).

In the case of `CCn1c(=O)c(=O)[nH]c2cc(C(=O)Nc3ccc(S(=O)(=O)N4CCCC4)cc3)ccc21`, the inhibition is 19.2% (inactive).

Turning to `CC1=C(C(=O)O)N2C(=O)[C@@H](NC(=O)[C@H](N)c3ccccc3)[C@H]2SC1`, the inhibition was -20.5% (inactive).

For the compound `CN1CCN(C(CC(=O)Nc2cccc(O)c2)C(=O)O)CC1` (configuration not stated), the inhibition is 0.5% (inactive).

Regarding `O=[N+]([O-])c1cc(Cl)ccc1N1CCCC1`, the inhibition was -1.5% (inactive).

On to `CNC(=O)COC(=O)c1cc(-c2ccco2)nc2ccccc12`, for which the inhibition is 66.4% (active).

In the case of `COc1ccc(NS(=O)(=O)c2ccc3c(c2)[C@H]2C=CC[C@H]2[C@@H](c2ccc(C(=O)O)cc2)N3)cc1`, the inhibition is 20.2% (inactive).

In the case of `CCOC(=O)C1CCCN(C(=O)CC(C)c2ccccc2)C1` (configuration not stated), the inhibition is -3.1% (inactive).

Take `Cc1ccc(-c2[nH]c(-c3ccc(C(=O)O)cc3)nc2-c2ccccc2)cc1`: the inhibition was 47.8% (inactive).

Regarding `CC1Oc2ccccc2N(CC(=O)N2CCc3ccccc32)C1=O` (configuration not stated), the inhibition is -10.9% (inactive).

For `Oc1c(/C=C/C=C/C=Nc2ccccc2)sc(=S)n1Cc1ccccc1`, the inhibition was 50.6% (active).

On to `Oc1ccc(Cl)cc1C=Nc1ccc2c3c(cccc13)CC2`, for which the inhibition was 50.4% (inactive). Besides, under setting [1], the inhibition amounted to 11.1%.

As for `O=C(Nc1ccc(-c2nc3ccccc3o2)cc1)c1ccc2c(c1)OCO2`, the inhibition is 66.2% (active).

For the compound `CCc1ccccc1NC(=S)NC1CC2CCC(C1)N2Cc1ccc(F)cc1` (configuration not stated), the inhibition is -9.8% (inactive).

On to `COc1ccc(C(=O)Nc2ccc(CN3CCOCC3)cc2)cc1Br`, for which the inhibition was 3% (inactive).

For the compound `CCc1nnc(NC(=O)C2CC(=O)N(c3ccc4c(c3)OCCO4)C2)s1` (configuration not stated), the inhibition was 3% (inactive).

For the compound `COc1ccc(NC(=O)c2c(NC(=O)CCC(=O)O)sc3c2CCCCC3)cc1`, the inhibition is 63.8% (inactive). Besides, the inhibition under setting [1] is 9.3%.

With `O=C(NNC(=S)NC(=O)c1ccccc1)c1ccc([N+](=O)[O-])cc1`, the inhibition is -13% (inactive).

Turning to `C=CCOc1ccc(/C=C2\SC(N)=NC2=O)cc1OC`, the inhibition was 10.2% (inactive).

For `C/C(CC(=O)Nc1ccc2c(c1)OCCO2)=N\NC(=O)COc1ccccc1`, the inhibition was 1.2% (inactive).

On to `O=C(Nc1ccc(F)cc1)Nc1nnc(-c2ccncc2)s1`, for which the inhibition is 50.5% (inactive). Besides, the inhibition under setting [1] amounted to 37.8%.

In the case of `COc1ccc(-c2nn(-c3ccccc3)cc2/C=C(/C#N)C(N)=O)cc1[N+](=O)[O-]`, the inhibition is 54.4% (active).

Consider `CCCc1cc(=O)[nH]c(SCC(=O)N2CCC(C)CC2)n1`, for which the inhibition is 12% (inactive).

Consider `CC(=O)Nc1ccc(OCCOc2ccc(/C=C3\C(=N)N4N=C(C)SC4=NC3=O)cc2)cc1`, for which the inhibition is 24.7% (inactive).

Take `O=S(=O)(c1ccc(F)cc1)N1CCN(c2ccc(-c3ccccc3)nn2)CC1`: the inhibition is 41.9% (inactive).

For the compound `O=C(Nc1ccc(C2=NCCN2)cc1)c1ccc(C(=O)Nc2ccc(C3=NCCN3)cc2)c([N+](=O)[O-])c1`, the inhibition is 30.7% (inactive).

`CC(/C=N/NC(=O)c1cc(-c2ccc3ccccc3c2)n[nH]1)=C\c1ccco1`: the inhibition was 73.3% (active).

In the case of `CCOc1ccc(N(CC(=O)NCc2ccco2)S(C)(=O)=O)cc1`, the inhibition is 13.2% (inactive).

`Brc1ccc(/C=C/C=N/Nc2nc3ccccc3s2)cc1`: the inhibition is 5.3% (inactive).

Take `N#Cc1c(-c2ccco2)cc(-c2ccccc2)[nH]c1=O`: the inhibition was 48.2% (inactive).

For the origin of these results see PubChem BioAssay AID2073 (Sanford-Burnham Center for Chemical Genomics, 2009).
